From PubChem
Shown are actives, neighbours in structure and some others; about 21% of the full set was active somewhere.
D3 antag – blocks the human D3 dopamine receptor; P35462; D3R cells, DiscoveRx beta-arrestin luminescence, antagonist mode; stronger effect = lower value; max response, negative = inhibition, %; actives 2.5% (n = 360,000); AID 652054; in the data active = max response below about -50%; inconclusive = no clear call, values can overlap the other calls; also: % is scaled to controls: 0 for no effect and ±100 for the full control effect
Target sequence (P35462 whole entry, looked up): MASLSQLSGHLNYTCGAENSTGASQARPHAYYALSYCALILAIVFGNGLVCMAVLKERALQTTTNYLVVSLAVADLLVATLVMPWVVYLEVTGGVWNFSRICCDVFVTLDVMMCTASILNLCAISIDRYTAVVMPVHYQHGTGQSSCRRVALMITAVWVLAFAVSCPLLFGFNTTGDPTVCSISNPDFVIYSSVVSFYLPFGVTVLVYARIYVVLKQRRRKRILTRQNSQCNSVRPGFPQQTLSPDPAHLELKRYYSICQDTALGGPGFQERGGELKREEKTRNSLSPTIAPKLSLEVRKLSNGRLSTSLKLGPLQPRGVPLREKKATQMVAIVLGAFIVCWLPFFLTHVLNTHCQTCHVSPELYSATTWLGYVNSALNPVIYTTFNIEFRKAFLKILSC
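Cells plated overnight at 1500 cells/well, then exposed to library compounds with dopamine controls for 90 minutes at 37 degrees C. DiscoveRx reagent added for 30–60 minutes at room temperature; luminescence read, quantitative HTS format.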
D3 ag – agonists of human D3 dopamine receptor; AID 652048; actives 0.58% (n = 410,000); D3R DiscoveRx beta-arrestin cells, luminescence, 90 min; max activation, %; P35462; in the data active = max activation above about 30%; also: 0% is about no effect
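Agonist-mode cell screen: cells plated at 1500/well and incubated overnight at 37 °C, then exposed to library compounds for 90 min at 37 °C. Detection reagent was added for 30–60 min at room temperature, and luminescence was read.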
ClpP mod – qHTS Assay for Activators of ClpP. AID 651965, 2013. ATP-dependent Clp protease proteolytic subunit (Bacillus subtilis (strain 168)), P80244. purified B. subtilis ClpP, FRET peptide cleavage, 20 min. actives 1.9% (n = 340,000). Potency, µM (highest dose often 57.5 µM), inactives show at the highest dose activity change, negative = active; active = well fitted falling curve with a large enough effect; inconclusive = small, poorly fitted or top-dose-only effect; inactive = no such curve, though single readings can be large or run the other way; also: potency is read from the fitted curve at half-maximal effect; the source files actives as falling curves though it sought activators and does not explain the sign; nearly all actives have a fitted effect of over 65% in size
Target sequence (P80244 whole entry, looked up): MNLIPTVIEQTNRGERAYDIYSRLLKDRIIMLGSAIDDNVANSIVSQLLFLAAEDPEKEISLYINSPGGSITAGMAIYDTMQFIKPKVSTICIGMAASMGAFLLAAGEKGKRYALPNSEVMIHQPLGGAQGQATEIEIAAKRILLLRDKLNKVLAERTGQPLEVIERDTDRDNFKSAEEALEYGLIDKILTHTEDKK
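ClpP 10 microg/mL final, pH 8 Tris/KCl buffer with BSA, glycerol, Tween-20; compound pinned in; FRET-FV substrate; RT 20 min; Ex320/Em430; ΔFRET vs ADEP 5.8 microM, DMSO, no enzyme.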
TDP1 cell CPT – DT40-hTDP1 cell growth loss with CPT; chicken DT40 Tdp1-/-;hTDP1 cells + 20 nM CPT, ATP luminescence, 48 h; Potency, µM (highest dose often 46.2 µM), for the others: at the top dose activity change, negative = growth inhibition, most hits filed as inhibitors; AID 686979; actives 12% (n = 420,000); also: potency is read from the fitted curve at half-maximal effect; % is scaled to controls: 0 for no effect and ±100 for the full control effect; nearly all actives have a fitted effect of over 55% in size
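Chicken DT40 Tdp1-/- cells stably complemented with human TDP1 were seeded at 400 cells/well in medium containing 20 nM camptothecin, exposed to pin-transferred compounds, and grown at 37 °C for at least 48 hr. Viability was read as ATP luminescence.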
DT40 TDP1 no CPT – qHTS for Inhibitors of human tyrosyl-DNA phosphodiesterase 1 (TDP1): qHTS in cells in absence of CPT | DT40 Tdp1-/- hTDP1 cells, no CPT, ATP luminescence, 48 h | Potency, µM (titrated, usually from 46.2 µM), for inactives: top-dose activity change, negative = growth inhibition, hits mostly inhibitors | actives 15% (n = 420,000); also: potency is read from the fitted curve at half-maximal effect; % is scaled to controls: 0 for no effect and ±100 for the full control effect; nearly all actives have a fitted effect of over 55% in size
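No-CPT arm: Tdp1-/-;hTDP1 DT40 cells (400/well) plus compounds, incubated ≥48 hr at 37 °C. Readout CellTiter-Glo luminescence.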
IL1B secr inh – inflammasome signaling inhibition, IL-1 beta readout; THP-1 LPS/ATP IL-1B secretion, AlphaLISA, 16 h; stronger effect = lower value; activity change, % at 57.5 µM; actives 4.7% (n = 360,000); in the data active = activity change below about -50%; inconclusive = mostly about -30% to -49%; also: % is scaled to controls: 0 for no effect and ±100 for the full control effect
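THP-1 cells pretreated 1 hr with compounds (up to 57.5 uM final), then stimulated with LPS (250 ng/mL final) plus ATP (1.25 mM final); secreted IL-1B measured by AlphaLISA after 16 hr, decreased signal indicating inhibition.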
* marks the source's active call; other numbers are inactive results; ? = inconclusive; · = no result shown; [ ] = remark or other dose. Unless noted, calls follow the shape of the dose curve; as a rule, active = well fitted inhibition curve with a large enough effect; inconclusive = small, poorly fitted or top-dose-only effect; inactive = flat fitted curve, though single readings scatter.

SMILES | D3 antag | D3 ag | ClpP mod | TDP1 cell CPT | DT40 TDP1 no CPT | IL1B secr inh
CCOc1ccc(CCNc2ncnc3onc(-c4ccc(Cl)cc4)c23)cc1OCC | · | 1.9 | -10.5% | ? | ? | ·
Cc1nn(C)c(C)c1-c1c(C#N)c(N)nc2c1CCCCCC2 | -12.0 | -1.9 | 1.26µM* | -29.0% | -23.7% | 0.0
CC1CCN(c2ccc3c(c2)S(=O)(=O)c2cccc(C(=O)NC4CC4)c2C3=O)CC1 | 50.2 | 52.1* | 0.3% | ? | ? | 14.0
O=C(Nc1ccccc1C1CC1)c1cccs1 | -18.3 | -3.4 | -0.4% | -1.6% | -16.5% | -10.5
O=C(NCc1ccccc1)C(=O)Nc1ccc2nc3n(c(=O)c2c1)CCCCC3 | · | 8.1 | 4.4% | 0.9% | -18.4% | ·
O=C(Nc1nnc(-c2cccs2)o1)c1cccc(C(F)(F)F)c1 | 20.8 | 3.5 | -0.8% | 5.17µM* | 5.17µM* | 72.7
O=C(Nc1ccccc1)Nc1ccc2snnc2c1 | -14.2 | 0.4 | 1.3% | ? | 18.4µM* | -19.1
COc1ccc(NC(=O)N(CCCN(C)C)Cc2cc3cc(OC)ccc3[nH]c2=O)cc1 | -0.9 | -2.3 | ? | ? | -23.2% | -10.9
CCN(CC)C(=O)[C@H]1C[C@H](CC(=O)NCc2ccco2)C(=O)N2CCc3c([nH]c4ccc(Cl)cc34)[C@]12C | -25.9 | -19.1 | 0.8% | 16.4µM* | 16.4µM* | -4.8
CC(C(=O)Nc1cccnc1)n1cc([N+](=O)[O-])cn1 (stereo unspecified) | 4.1 | 4.2 | -3.5% | -1.2% | 0.5% | 4.0
CNC(CC(=O)c1ccc([N+](=O)[O-])cc1)C(Cl)(Cl)Cl (stereo unspecified) | 1.0 | -1.6 | -8.4% | 2.31µM* | 2.59µM* | -67.4*
CCN1/C(=C/c2ccc3cc(C)ccc3[n+]2CC)Sc2cc(C)ccc21 | 7.6 | 2.9 | 2.4% | 0.291µM* | 0.013µM* | -106.7*
CCN1/C(=C\C=C2\C(=O)N(C)C(=S)N2C)Sc2ccccc21 | -2.2 | -6.1 | · | -4.8% | ? | 20.2
CCOc1ccc(Oc2ccc(S(=O)(=O)N3CCOCC3)cc2NC(=O)C2=COCCO2)cc1 | -23.0 | -20.3 | -6.9% | ? | 23.1µM* | -3.1
O=S(=O)(Nc1ccccc1N1CCOCC1)c1c(F)cc(F)cc1Br | -9.4 | -1.2 | 1.0% | -16.5% | -31.4% | 19.7
COC(=O)c1ccccc1NC(=O)c1ncoc1-c1ccco1 | · | -12.0 | -10.9% | 13µM* | ? | ·
O=C(CCCN1C(=O)c2cccc3cccc(c23)C1=O)N1CCN(c2ccccc2O)CC1 | 3.3 | -7.2 | -28.7% | ? | 14.6µM* | -14.4
CCn1c(CNC(=O)c2ccccc2Br)nnc1SCC(=O)Nc1nncs1 | 1.4 | 3.2 | 14.1µM* | -5.7% | -12.3% | -5.3
C[C@@H]1CCCCO[C@@H](CN(C)C(=O)Nc2ccccc2)[C@@H](C)CN([C@H](C)CO)C(=O)c2cc(N(C)C)ccc2O1 | -23.6 | -3.9 | -2.2% | -26.1% | ? | 20.4
CC1CC(=O)c2ccccc2C1C (stereo unspecified) | 3.4 | -1.1 | · | -0.7% | -11.3% | 4.4
O=C(CSc1nc2ccccc2c(=O)n1C1CC1)NCc1ccccc1 | 8.9 | -7.6 | -1.7% | -24.7% | ? | 6.8
COc1ccc(NC(=O)N2CCC(n3c(C)nc4cccnc43)CC2)cc1OC | · | 0.3 | 0.9% | -7.9% | 24.6% | ·
Clc1ccc2c(c1)NC(c1ccncc1)=NC(c1cccs1)=N2 | · | 0.8 | -0.9% | ? | ? | ·
C[C@]12c3[nH]c4cc(-c5ccco5)ccc4c3CCN1C(=O)[C@@H](CC(=O)NCC13CC4CC(CC(C4)C1)C3)C[C@@H]2C(=O)N1CCOCC1 | -24.9 | -20.3 | 4.4% | ? | ? | -18.9
Cc1c(C(=O)O)c(O)cc2c1C(=O)c1c(O)c([C@@H]3O[C@H](CO)[C@@H](O)[C@H](O)[C@H]3O)c(O)c(O)c1C2=O | -83.8* | -12.8 | 6.9% | ? | ? | -3.0
SMILES | D3 antag | D3 ag | ClpP mod | TDP1 cell CPT | DT40 TDP1 no CPT | IL1B secr inh
CCN(CC)CCNC(=O)c1ccc2c(c1)NC(=O)C(CS(=O)(=O)Cc1ccc(F)cc1Cl)N2 (stereo unspecified) | · | -9.5 | 28.2µM* | 18.4µM* | ? | ·
C=CC(C1=CC(=O)C(OC)=CC1=O)c1ccccc1 (stereo unspecified) | · | · | · | 3.66µM* | 2.91µM* | ·
COc1ccc(OC)c(C(=O)COC(=O)COc2ccccc2)c1 | -3.0 | -1.8 | -1.0% | 14.6µM* | 5.8µM* | ?
O=C(/C=C(\c1ccc(Cl)cc1)n1cncn1)c1ccc(Cl)cc1 | -26.8 | -15.9 | -1.9% | ? | 16.4µM* | -57.3*
COc1ccccc1-c1ccc(C(=O)NCCN2CCOCC2)c(N2CCN(c3ccccc3F)CC2)n1 | · | · | · | 2.9%[9.04 µM] | -24.0% | ·
CC(=O)c1cn(CC(=O)Nc2c(C)cccc2C)c2ccccc12 | 8.6 | 5.3 | -0.2% | 10.3µM* | 8.2µM* | -14.8
Cc1noc2ncnc(NCc3ccc(Cl)cc3)c12 | · | -9.8 | 0.3% | 13µM* | 16.4µM* | ·
NC(=O)C1CCN(C(=O)c2ccccc2NC(=O)c2nsc3ccccc23)CC1 | · | -29.6 | 0.6% | ? | -8.0% | ·
Cc1ccccc1NC(=O)c1c(NC(=O)c2ccncc2)sc2c1CCC(C(C)(C)C)C2 (stereo unspecified) | · | 1.4 | 0.9% | 18.4µM* | 6.51µM* | ·
CN(C)C(=O)COc1ccc(S(=O)(=O)c2ccc(OCC(=O)N(C)C)cc2)cc1 | -11.3 | 14.1 | · | 3.1% | -17.3% | 33.1
O=C(NC1CCCc2c1cnn2-c1ccccc1F)c1ccccc1N1CCOCC1 (stereo unspecified) | 5.8 | -2.0 | -1.2% | 16.4µM* | 13µM* | ?
COc1ccc(/C=[N+](\[O-])C2N(c3ccccc3)C(=S)SC2(C)C)cc1OC (stereo unspecified) | -3.8 | 2.2 | -0.3% | ? | ? | -2.5
O=C(NCCCc1nc2ccccc2n1Cc1ccccc1)C1CCCCC1 | · | -15.0 | 0.6% | 18.4µM* | 16.4µM* | ·
COc1ccc(C(O)c2ncc(-c3cccc(OCc4ccccc4)c3)[nH]2)cc1F (stereo unspecified) | 2.2 | 17.6 | -2.1% | ? | ? | 3.4
Cc1cccc(-c2nc(C(N)=O)c3c(n2)n(-c2ccc4c(c2)OCO4)c(=O)n3C)c1 | · | -5.8 | -9.9% | ? | 1.84µM* | ·
COc1cc(CCN(C(C)=O)C2C(=O)Nc3ccccc3N=C2c2ccc3c(c2)OCO3)cc(OC)c1 (stereo unspecified) | 4.4 | 3.7 | -1.8% | -24.1% | -24.6% | ?
